Tests used:
Assay in all cases: PBM binding z-score (relative to random genomic background probes); higher = stronger binding; sequences stand for … in GC…GCGATTGACAGCGTAGAATGAAGG
[1] = test system: FXR:RXRa (NR concentration 270 nM, RXRa partner concentration 90 nM)
In short: (§1)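 On custom Agilent 4×180K arrays, double-stranded probes with 34-nt variable regions carried direct-repeat seeds, single-nucleotide variants, half-site ablations or random human genomic background. Ligand-free nuclear receptor dimers were applied for 1 h, and binding was read with antibodies against each partner (one per run). Binding z-scores come from regression-normalized fluorescence, with the random background probes as reference.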

[2] = test system: LXRa:RXRa (NR concentration 270 nM, RXRa partner concentration 90 nM)
In short: as §1

[3] = test system: LXRa homodimer (NR concentration 270 nM)
In short: as §1

[4] = test system: LXRb:RXRa (NR concentration 270 nM, RXRa partner concentration 90 nM)
In short: as §1

[5] = test system: LXRb homodimer (NR concentration 270 nM)
In short: as §1

[6] = test system: PPARa:RXRa (NR concentration 270 nM, RXRa partner concentration 90 nM)
In short: as §1

[7] = test system: PPARg:RXRa (NR concentration 180 nM, RXRa partner concentration 90 nM)
In short: as §1

[8] = test system: PPARg:RXRa 270nM:90nM, anti-RXR (NR concentration 270 nM, RXRa partner concentration 90 nM)
In short: as §1

[9] = test system: PPARg:RXRa 30nM:10nM, anti-RXR (NR concentration 30 nM, RXRa partner concentration 10 nM)
In short: as §1

[10] = test system: PPARg:RXRa 90nM:30nM, anti-RXR (NR concentration 90 nM, RXRa partner concentration 30 nM)
In short: as §1

[11] = test system: PPARg:RXRa DBDmut IVT, anti-RXR (DBD mutation: RXRa K156A/R161A, NR concentration 270 nM, RXRa partner concentration 90 nM)
In short: as §1

[12] = test system: PPARg:RXRa IVT, anti-PPARg (NR concentration 270 nM, RXRa partner concentration 90 nM)
In short: as §1

[13] = test system: PPARg DBDmut:RXRa IVT, anti-PPARg (DBD mutation: PPARg1 K132A/R137A, NR concentration 270 nM, RXRa partner concentration 90 nM)
In short: as §1

[14] = test system: PPARg DBDmut IVT, anti-PPARg (DBD mutation: PPARg1 K132A/R137A, NR concentration 270 nM)
In short: as §1

[15] = test system: PPARg homodimer (NR concentration 180 nM)
In short: as §1

[16] = test system: PXR:RXRa (NR concentration 270 nM, RXRa partner concentration 90 nM)
In short: as §1

[17] = test system: PXR homodimer (NR concentration 270 nM)
In short: as §1

[18] = test system: RARa:RXR (NR concentration 270 nM, RXRa partner concentration 90 nM)
In short: as §1

[19] = test system: RARa homodimer (NR concentration 270 nM)
In short: as §1

[20] = test system: RARb:RXRa (NR concentration 270 nM, RXRa partner concentration 90 nM)
In short: as §1

Sequence	PBM binding z-score [1]	PBM binding z-score [2]	PBM binding z-score [3]	PBM binding z-score [4]	PBM binding z-score [5]	PBM binding z-score [6]	PBM binding z-score [7]	PBM binding z-score [8]	PBM binding z-score [9]	PBM binding z-score [10]	PBM binding z-score [11]	PBM binding z-score [12]	PBM binding z-score [13]	PBM binding z-score [14]	PBM binding z-score [15]	PBM binding z-score [16]	PBM binding z-score [17]	PBM binding z-score [18]	PBM binding z-score [19]	PBM binding z-score [20]
ATCGCAAGGTCGAAGGTGAGTATACCCACCCGAA	1.5	1.58	-0.525	1.16	-0.359	3.01	2.77	3.69	0.969	2.25	-0.513	1.21	0.246	-0.257	0.231	1.89	-0.311	2.65	-0.621	2.41
ATCTCTAGGTAAAGACAGTTCAGTGAATGCAAAT	0.377	2.43	0.934	0.745	0.542	0.628	0.336	0.491	0.147	0.518	2.12	1.73	0.488	0.666	0.86	1.61	1	0.704	1.05	0.625
CGTCCCAGGTCAATGCTAGGTCAGTGAAAGCATT	4.29	4.18	2.32	3.02	-0.0307	3.94	2.35	3.05	0.367	1.97	2.01	2.96	-0.129	-0.875	3.66	3.21	0.306	4.72	-0.102	4.37
TCGAGTAGGTCAGGGGCATTCAGAATGGCGTCGA	2.3	1.52	-0.495	1.9	-0.546	3.41	4.73	4.8	2.48	4.21	4.91	5.07	-0.408	-0.403	1.33	1.2	-0.323	1.44	-0.681	3.39
ATCTCTAGTTAAAGTTCAGTGAAAGATCGATAGA	1.49	2.07	2.94	1.57	1.33	1.78	1.74	3.2	1.74	2.89	0.143	0.671	0.424	1.48	2.14	2.29	2.21	1.41	2.45	2.61
ATATGTAGGTTATCGGGTCATTCCGTTTGCGCAT	3.08	3.17	1.85	3.11	0.638	4.81	6.78	5.92	3.37	5.6	7.56	7.62	4.25	2.25	2.58	3.12	1.27	3.83	0.962	2.65
CCCCGGAGGACAACAGGAGGTCAGAGCTGCCAGA	1.51	2.55	2.5	1.75	-0.479	2.24	0.602	0.469	-0.809	-0.262	-0.654	0.373	-1.55	-1.4	2.15	2.19	0.777	2.7	0.677	2.86
CTCGAAAGGTCGGTCGAGGTGAGTATACGGATAA	2.43	1.82	-0.49	1.29	-0.496	2.75	0.678	1.5	0.401	0.892	0.299	1.21	0.0612	-0.418	0.551	3.08	-0.312	2.59	-0.801	3.2
CGTCCAAGGTCAAGGTAAGTGAAAGAGACTCGAA	7.13	5.23	0.112	3.72	0.343	5.58	5.26	5.51	1.81	4.01	3.13	3.85	0.749	0.108	3.18	3.52	0.541	4.27	1.1	5.3
TCATATAGGTAAATGCTAGGTGAAAGTCCGATCT	1.23	1.02	0.256	0.834	-0.0467	1.43	1.09	2.44	3.65	3.19	3.92	2.74	1.21	1.03	0.763	0.713	0.387	1.07	1.52	0.642
ATCCCTAGGTAAAGATAGTTCAGTGAATGCAAAT	0.139	4.49	0.337	0.881	0.0793	0.459	0.486	-0.104	-0.14	-0.302	-0.0456	0.0928	0.379	0.507	0.544	1.12	0.666	0.665	1.04	0.863
CCTTACGGGTCACTGACAGGTTAGAGCATTTGGA	5.51	3.9	0.227	3.04	-0.348	5.19	4.35	4.64	1.58	3.02	3.5	3.63	0.322	-0.672	2.02	3.32	-0.369	4.51	0.501	3.95
AGAACGAGGGCGCGCTGAGTTGATAGCAGAGTAG	-0.365	-0.482	-0.786	-0.508	-1.21	0.138	0.362	-0.296	-0.293	-0.308	1.09	0.807	-0.354	-0.835	-0.746	0.224	-0.402	-0.0213	-1.26	0.529

— the supplement of paper PMC6555819
